Bioassay records deposited in PubChem by National Center for Advancing Translational Sciences (NCATS).
Shown are actives, neighbours in structure and some others; about 7.3% of the full set was active somewhere.
SMN2 splice up – qHTS Assay for Enhancers of SMN2 Splice Variant Expression | AID 1458, 2008 | HEK293 SMN2-luciferase splicing reporter, luminescence, 30-36 h | Potency, µM (titrated, usually from 46.1 µM), without a hit: at the top dose activity change, positive = activation, actives largely listed as activators | 210,000 compounds, 2.8% hits; note: % of control where 0% means no effect; nearly all actives have a fitted effect of over 55% in size
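qHTS luciferase splicing reporter: luminescence rises when SMN2 exon 7 is included in transfected HEK293 cells. Compound exposure lasted 30-36 h at 37C, with 4.5 mM final sodium butyrate as control, followed by a ONE-Glo read.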
uPA generation – qHTS for Inhibitors of Cell Surface uPA Generation; cell surface uPA generation assay, qHTS; Potency, µM (titrated, usually from 38.3 µM), without a hit: top-dose activity change, negative = inhibition, most hits filed as inhibitors; 330,000 compounds, 0.31% hits; AID 540303, 2011; active = well fitted inhibition curve with a large enough effect; inconclusive = small, poorly fitted or top-dose-only effect; inactive = no such curve, though single readings can be large or run the other way; tested in mouse RAW 264.7 cells; note: % is set by controls: 0 for no effect and ±100 for the full control effect; nearly all actives have a fitted effect of over 55% in size
FLuc modulator – qHTS profiling assay for firefly luciferase inhibitor/activator using purifed enzyme and Km concentrations of substrates (counterscreen for miR-21 project) | purified FLuc, Km substrates, luminescence inhibition | Potency, µM (series often up to 57.5 µM), without a hit: at the top dose activity change, negative = inhibition, hits mostly inhibitors | 360,000 compounds, 6.9% hits | AID 588342, 2011;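 note: plate controls were vehicle for no effect and reference inhibitor for full effect; nearly all actives have a fitted effect of over 55% in size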
Target sequence (P08659 whole entry, looked up): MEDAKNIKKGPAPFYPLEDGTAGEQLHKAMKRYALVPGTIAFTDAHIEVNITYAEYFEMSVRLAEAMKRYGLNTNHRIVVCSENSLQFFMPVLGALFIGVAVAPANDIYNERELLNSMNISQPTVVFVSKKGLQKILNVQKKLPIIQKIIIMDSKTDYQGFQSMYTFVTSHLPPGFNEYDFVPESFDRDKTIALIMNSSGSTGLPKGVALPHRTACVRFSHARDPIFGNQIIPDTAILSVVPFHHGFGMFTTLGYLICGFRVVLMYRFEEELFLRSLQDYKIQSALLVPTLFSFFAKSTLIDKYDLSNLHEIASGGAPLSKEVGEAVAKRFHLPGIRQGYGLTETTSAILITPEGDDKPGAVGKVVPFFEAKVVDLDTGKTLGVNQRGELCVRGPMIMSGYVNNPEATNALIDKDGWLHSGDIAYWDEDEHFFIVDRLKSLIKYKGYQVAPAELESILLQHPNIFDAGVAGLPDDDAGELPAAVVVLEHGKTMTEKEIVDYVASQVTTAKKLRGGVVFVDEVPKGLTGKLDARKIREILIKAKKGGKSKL
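Biochemical qHTS of compounds, final roughly 60 µM downward over six points, against 10 nM purified firefly luciferase using Km concentrations of substrates (10 uM D-luciferin, 10 uM ATP) in Tris acetate pH 7.5 buffer; luminescence output.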
NPC1 promoter act – qHTS Assay for NPC1 Promoter Activators. 320,000 compounds, 2.4% hits. Huh7 NPC1 promoter luciferase reporter, 24 h. Potency, µM (top dose mostly 9.22 µM), for the others: top-dose activation, most hits filed as activators; note: % of control where 0% means no effect; nearly all actives have a fitted effect of over 60% in size
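Quantitative HTS used a cell-based reporter: Huh7 cells stably bearing the NPC1 promoter upstream of luciferase were treated with compounds for 24 h, and promoter activation was read as luminescence.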
Rab9 prom act – qHTS Assay for Rab9 Promoter Activators. Huh7 Rab9 promoter-luciferase reporter, luminescence, 24 h. Potency, µM (highest dose often 9.22 µM), without a hit: at the top dose activation, negative = inhibition, actives largely listed as activators. 320,000 compounds, 2.8% hits. AID 485297, 2010; note: % of control where 0% means no effect; nearly all actives have a fitted effect of over 60% in size
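Measured in stably transfected Huh7 cells bearing a Rab9 promoter–luciferase construct: 24 h compound treatment at 37 °C, followed by luminescence detection.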
ELG1 genotox – qHTS screen for small molecules that induce genotoxicity in human embryonic kidney (HEK293T) cells expressing luciferase-tagged ELG1; Potency, µM (series often up to 46 µM), inactives show top-dose activity change, positive = activation, most hits filed as activators; 330,000 compounds, 1.3% hits; HEK293T ELG1-luciferase reporter, luminescence, 16 h; note: % of control where 0% means no effect; nearly all actives have a fitted effect of over 60% in size
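Genotoxic stress is detected as increased luminescence from luciferase-tagged ELG1 in HEK293T cells, measured with ONE-Glo after a 16 hr treatment at 37 °C.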
* hit, by the source's call; ? = inconclusive; / = no result shown; [ ] = dose if it differs, or a comment. Unless noted, calls come from the whole dose curve; as a rule, active = well fitted curve in the direction sought with a large enough effect; inconclusive = small, poorly fitted or top-dose-only effect, or another doubt; inactive = no such curve, though single readings can be large; an effect the other way counts as inactive or inconclusive. Potency is the fitted concentration of half-maximal effect.

SMILES	SMN2 splice up	uPA generation	FLuc modulator	NPC1 promoter act	Rab9 prom act	ELG1 genotox
CN1CC(C(=O)Nc2ccc(F)c(Cl)c2)CC1=O (stereo not drawn)	/	2.3%	-1.0%	-2.6%	1.9%	1.5%
CCc1ccc(C(=O)CN2C(=O)NC3(CCOc4ccccc43)C2=O)s1 (stereo not drawn)	/	-15.5%	16.9µM*	-2.7%	1.4%	0.7%
Cc1ccc(/C=C/C(=O)NCCc2ccccc2)o1	/	-2.2%	16.9µM*	?	?	?
C/C(=N\NC(=O)c1sccc1C)c1ccncc1	/	4.8%	16.9µM*	?	3.16µM*	10.3µM*
Cc1ccccc1C(=O)NCC(=O)c1ccccc1	/	-23.6%	/	/	/	/
CCCn1c(O)c(C=Nc2ccccc2)sc1=S	/	1.7%	21.3µM*	13.5%	?	?
CC(C)(C)NC(=O)Nc1ccc2nccnc2c1	?	-1.9%	23.9µM*	3.55µM*	3.55µM*	?
CC(=O)N1CCCc2cc(S(=O)(=O)N(C)CC(=O)Nc3ccc(Cl)cc3C)ccc21	/	/	-10.9%	/	/	/
O=C(Nc1cccc(-c2nc3ccccc3o2)c1)c1cccnc1	-35.4%	1.5%	?	-0.8%	-0.9%	-6.4%
CC(C)(C)n1ncc2c(=O)n(Cc3ccc([S+](=O)([O-])N4CCOCC4)cc3)cnc21	/	/	4.0%	/	/	/
Cc1ccc(NC(=O)CNC(=O)c2cccs2)c(O)c1	/	0.6%	2.9%	0.6%	9.6%	2.2%
CCCC(C)NC(=O)c1ccc(F)cc1 (stereo not drawn)	1.1%	-0.1%	-13.0%	12.6%	10.6%	23.5%
NC(N)=N/N=C/c1cc([N+](=O)[O-])ccc1O	-5.0%	5.5%	-2.2%	-0.2%	-1.4%	1.9%
Cc1ccc(OCCC(=O)OCC(=O)Nc2ccc(C)cc2Cl)cc1	/	-0.3%	0.7%	-0.1%	13.7%	-0.5%
Cn1c(=O)oc2cc(S(=O)(=O)N3CCCC(C(=O)NCCc4ccccc4)C3)ccc21 (stereo not drawn)	-2.8%	/	-1.8%	/	/	/
COc1ccc(C)c2sc(=NC(=O)c3ccc(C(C)=O)cc3)n(C)c12	/	-4.2%	0.675µM*	0.562µM*	0.501µM*	?
CCCS(=O)(=O)N1CCc2ccc(NC(=O)c3ccccc3Cl)cc2C1	/	0.5%	16.9µM*	1.5%	-0.3%	-3.5%
Cc1cc(=O)oc2cc(NC(=O)c3ccnn3C)ccc12	/	-7.5%	?	2.82µM*	3.98µM*	16.4µM*
O=C(CSc1nccn1Cc1ccc(F)cc1)Nc1ccc2c(c1)OCO2	/	/	-14.0%	/	/	/
CC(=O)c1cccc(NC(=O)c2ccc(Br)o2)c1	16.9%	/	?	24.4%	27.2%	16.0%
O=c1ccc2cc3ccoc3cc2o1	/	-12.9%	-0.6%	-0.1%	2.6%	5.8%
Cc1ccc(NC(=O)Nc2cccs2)c(C)c1	-5.5%	/	?	/	/	/
Cc1cccc(-n2ncc3c(N(C)Cc4ccccc4)ncnc32)c1	/	?	2.39µM*	3.98µM*	3.55µM*	?
COC(=O)N/N=C(\C)c1cccs1	/	4.1%	4.2%	-1.9%	-5.5%	7.0%
Cc1cc(C(=O)Nc2ccc(OCc3ccccc3)cc2)c(C)o1	?	8.1%	16.9µM*	?	?	?
SMILES	SMN2 splice up	uPA generation	FLuc modulator	NPC1 promoter act	Rab9 prom act	ELG1 genotox
CN(C)S(=O)(=O)NCCNc1ccc(C(F)(F)F)cc1[N+](=O)[O-]	5.9%	-3.6%	19µM*	-3.5%	2.0%	3.1%
CS(=O)(=O)C1=NSC2=NC(=O)/C(=C\c3ccc(-c4ccccc4)o3)C(=N)N21	4.6%	/	12µM*	4.3%	4.6%	3.7%
COc1ccc(NC(=O)CN(C)C(=O)c2cc(-c3ccc(OC)cc3)nc3ccccc23)cc1	/	2.9%	8.49µM*	10.3%	12.8%	-27.0%
Clc1ccc(-n2nnc(-c3cccnc3)n2)cc1Cl	/	9.4%	?	3.98µM*	3.16µM*	?
Cc1cccc(CCNC(=O)CN(c2ccc(C(C)C)cc2)S(=O)(=O)c2c(C)nn(C)c2C)c1	-9.5%	/	-0.3%	/	/	/
COC(=O)c1cc(NC(=O)Nc2cc(OC)ccc2OC)cc(C(=O)OC)c1	-8.1%	-2.9%	-0.6%	5.6%	-4.9%	-10.6%
Cc1ccc(C(=O)Nc2ccc3c(c2)OCO3)cc1NC(=O)c1ccco1	?	-17.6%	?	17.7%	?	9.8%
NC(=S)N/N=C/c1ccccc1	21.9%	-3.6%	-0.2%	0.8%	-10.0%	0.7%
Cc1ccc(-c2csc(/C(C#N)=C(\O)CCl)n2)cc1	-4.4%	5.9%	10.7µM*	22.7%	?	16.5%
Nc1nc(Nc2ccccc2F)sc1C(=O)c1ccc(Cl)cc1	14.1µM*	/	15.1µM*	/	/	/
CCCCOc1ccc(C(C)NC(=O)C2CCCN(S(=O)(=O)CCC)C2)cc1 (stereo not drawn)	-18.9%	4.9%	-7.6%	-1.6%	-8.5%	6.9%
S=C(NCCc1ccccc1)Nc1ncccn1	/	-3.2%	/	/	/	/
COC(=O)C1=C(C)[C@@H](O)[C@@H](C)[C@](C)(c2cc(OC)c(C)c(OC)c2COc2ccccc2)O1	-2.4%	/	/	/	/	/
CN(C)S(=O)(=O)Oc1cccc(C(=O)Nc2ccc([N+](=O)[O-])cc2)c1	-25.4%	0.2%	13.5µM*	15.3%	?	-13.9%
O=C1CCCC2=C1Sc1ccc(Cl)cc1N2	/	8.8%	-8.9%	2.7%	6.3%	-4.2%
COc1ccc(N2CCN(CC(=O)Nc3ccc(C)cc3Br)CC2)cc1	/	5.1%	/	/	/	/
CCCCNc1nc2c(S(=O)(=O)c3ccc(Cl)cc3)nnn2c2ccsc12	/	/	-0.3%	/	/	/
CCOC(=O)c1c(NC(=O)c2cc(C)oc2C)sc(C(=O)Nc2ccc(Cl)cc2)c1C	-2.0%	4.2%	16.9µM*	23.4%	29.0%	14.5%
O=C(O)c1ccc(-n2cc(C(=O)c3ccccc3O)cn2)cc1	/	5.8%	15.1µM*	9.7%	11.6%	-11.7%
C=C(C)CSc1nc(N)c(C#N)c(-c2ccc(C)cc2)c1C#N	1.8%	-8.1%	15.1µM*	/	/	/
Cc1ccc(S(=O)(=O)NCC(c2ccc(N(C)C)cc2)N2CCCC2)cc1 (stereo not drawn)	/	/	-0.6%	/	/	/
O=C(NCc1ccc(Cl)cc1)c1ccc2c(Cl)c3c(nc2c1)CCCC3	-5.7%	/	2.6%	/	/	/
Nc1nc(SCc2ccccc2)ns1	12.6µM*	1.0%	?	28.2%	?	18.4µM*
COc1ccc(S(=O)(=O)N(CC(=O)N2CCC(C)CC2)c2ccc(C)cc2)cc1	-5.6%	/	-14.6%	/	/	/
CC1CCN(C(=O)c2ccc3c(c2)N(Cc2ccccc2)C(=O)c2ccccc2S3(=O)=O)CC1	-11.5%	/	7.1%	/	/	/
